Assay outcomes: PubChem, The Scripps Research Institute Molecular Screening Center
In the library only some 1.8% were active in any assay of this set; here they are far more common.
LYPLA2 inh = counter-screen for PME1 inhibitors: inhibitors of human LYPLA2. recombinant LYPLA2, FP-Rh probe fluorescence polarization. hit rate 0.38% among 320,000. inhibition, % at 5.9 µM;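 active means inhibition above the screen-wide mean plus 3 SD, limit set per campaign, cut at about 26% in these data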;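 further: 0% = LYPLA2 with DMSO and 100% = wells lacking LYPLA2 enzyme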
LYPLA1 counter = blocks human lysophospholipase 1, a PME1 counter-screen | O75608 | recombinant LYPLA1, FP-Rh probe fluorescence polarization | inhibition, % at 5.9 µM | hit rate 0.16% among 320,000;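 active means inhibition above the mean of all tested compounds plus 3 SD, set per campaign, cut at about 14% in these data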;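 further: inhibitors block serine hydrolase probe labeling of LYPLA1 so polarization falls; 0% = enzyme with DMSO and 100% = wells lacking LYPLA1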
Fam108B counter = blocks mouse Fam108B hydrolase in RBBP9 counter-screen; recombinant Fam108B, FP-Rh probe fluorescence polarization; inhibition, % at 9.51 µM; hit rate 0.33% among 300,000;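 active means inhibition above the screen mean inhibition plus 3 SD, computed separately per campaign, cut at about 18% in these data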;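 further: inhibitors lower polarization as less probe binds the enzyme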
PAD4 inh = blocks human protein arginine deiminase 4 | recombinant PAD4, RCA probe fluorescence polarization | inhibition, % at 6.36 µM | hit rate 0.41% among 330,000 | AID 485272;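 active means percent inhibition above a cutoff equal to the mean of all tested compounds plus 3 SD, cut at about 15% in these data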;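 further: 0% = PAD4 with RCA probe and DMSO and 100% = probe without PAD4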
GSTO1 inh = blocks human GSTO1 in RBBP9 counter-screen. P78417. recombinant GSTO1, activity-based probe fluorescence polarization. inhibition, % at 5.96 µM. hit rate 1.1% among 300,000. AID 1974;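 active means inhibition above the campaign mean inhibition plus 3 SD, cut at about 35% in these data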;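 further: 0% = GSTO1-1 with DMSO and 100% = wells lacking GSTO1-1 enzyme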
Target sequence (P78417 whole entry, looked up): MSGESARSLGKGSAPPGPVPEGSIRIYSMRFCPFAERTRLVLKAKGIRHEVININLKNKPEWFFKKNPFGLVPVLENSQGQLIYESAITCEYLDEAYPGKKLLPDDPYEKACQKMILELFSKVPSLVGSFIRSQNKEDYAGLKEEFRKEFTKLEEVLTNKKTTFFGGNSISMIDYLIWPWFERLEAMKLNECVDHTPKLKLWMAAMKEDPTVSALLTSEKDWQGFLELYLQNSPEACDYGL
PME-1 inh = PME-1 (human) inhibition. Q9Y570. inhibition, % at 5.9 µM. recombinant PME-1, FP-Rh probe fluorescence polarization. AID 2130. hit rate 0.53% among 320,000;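 active means inhibition above the campaign mean of all compounds plus 3 SD, cut at about 26% in these data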;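 further: competitive labeling of PME-1 active site by serine hydrolase directed probe; 0% = PME-1 with DMSO and 100% = wells lacking PME-1 enzyme; inhibitors block probe labeling so polarization falls and inhibition rises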
GSTO1 inh conf = GSTO1 (human) inhibition, confirmation; hit rate 54% among 2,400; inhibition, % at 5.96 µM; recombinant GSTO1, probe fluorescence polarization; shares compounds with GSTO1 inh;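 active means inhibition above the primary screen's cutoff, its mean inhibition plus 3 SD, cut at about 35% in these data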;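 further: loss of polarization as inhibitors block binding of rhodamine sulfonate ester activity probe; 0% = GSTO1 with DMSO and 100% = wells lacking GSTO1 enzyme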
Numbers without * were called inactive; / = not tested or not shown.

SMILES	LYPLA2 inh	LYPLA1 counter	Fam108B counter	PAD4 inh	GSTO1 inh	PME-1 inh	GSTO1 inh conf
O=C(O)C1=NN(c2ccccc2)C(=O)C1	6	1	7	-1	48*	-1	11
O=C(O)c1cccc(Cn2c(Cl)c(/C=N/Nc3ccccc3)sc2=O)c1	5	7	8	3	50*	8	65*
O=C(N/N=C/c1cccnc1)c1cc(O)c(O)c(O)c1	-8	-5	-8	0	50*	-8	11
COC(C[C@@H]1O[C@H]1[C@H](O)[C@@H](C)OCc1ccccc1)OC	6	5	-2	1	40*	-6	7
CC1=NN(c2ccc(C(F)(F)F)cn2)C(=O)C1	0	3	1	-3	44*	-5	30
CC(=O)Nc1ccc2c(c1)C(=O)c1ccccc1C2=O	0	-1	6	2	4	8	/
COC1=C(c2ccccc2)C(=O)c2ccccc2C1=O	0	-1	3	-13	44*	9	35*
O=C1CC(c2ccccc2)CC(O)=C1C=Nc1ccc(O)cc1 (centres undefined)	7	-1	-4	-1	56*	-1	6
CCOC(=O)c1[nH]c2ccc(OC)cc2c1NC(=O)CN1CCc2ccccc2C1	-1	-5	0	-4	51*	7	1
CCN(CCCNC(=O)c1[nH]c(C)c(C(C)=O)c1C)c1ccccc1	2	-12	-1	1	-5	0	/
Cc1cc(C(=O)CSc2nnc(N)s2)c(C)n1CCc1ccc(Cl)cc1	1	-1	-3	-2	1	-11	/
Cc1ccc(Sc2ccc(NC(=O)CCN3C(=O)NC4(CCCC4)C3=O)cc2)c(C)c1	-6	-4	/	-2	/	2	/
CN(C(=O)Nc1ccc(C(C)(C)C)cc1)C1CCCCC1	0	1	2	2	8	2	/
Brc1ccc(-c2noc3c2-c2nc(-c4ccccc4)sc2CC3)cc1	2	-2	-6	0	9	0	/
COc1ccc2nc(C)cc(SCC(=O)N/N=C/c3ccc(O)c(O)c3)c2c1	-2	-1	0	6	51*	5	4
O=C(O)Cc1c[nH]c2cccc(O)c12	1	2	11	2	42*	-29	23
CCC(=O)N(CC)C1=C(O)c2ccccc2C(=O)C1=O	-4	-3	1	3	38*	2	32
CCN1C(=O)[C@@H]2[C@@H](c3ccc(-c4ccc(C(C)=O)cc4)c(OC)c3)N3CCCC[C@@]3(C(=O)OC)[C@@H]2C1=O	7	0	-1	1	-2	-8	/
COc1ccccc1C(=O)NC(=S)Nc1ccccc1N1CCCC1	-8	-6	0	4	40*	-2	8
CC(=O)c1ccc(-c2ccc(C(=O)N(C)c3c(N)n(Cc4ccccc4)c(=O)[nH]c3=O)o2)cc1	2	-1	-2	-4	2	0	/
NNC(=O)c1cc(O)c(O)c(O)c1	-8	-11	1	0	52*	-12	8
c1cc2c3c(cccc3c1)NC1(CCCCCC1)N2	-3	-6	3	0	53*	2	21
Cc1cc(C(=O)OCC(=O)NC(C)C)c2ccccc2n1	3	-1	10	2	4	4	/
N#CCSc1nc2cc(C(=O)N3CCCC3)ccc2c(=O)n1Cc1ccccc1	6	0	-5	2	-5	-2	/
CC(=O)C1=C(c2ccccc2)NC(=S)NC1c1ccc(O)c(O)c1 (centres undefined)	4	0	-2	0	45*	4	7
CN(Cc1c(O)ccc2c1oc(=O)c1ccccc12)C1CCCCC1	3	-6	-1	0	46*	7	42*
NC(=O)c1ccc(Oc2ccc(-c3nnco3)cc2)c([N+](=O)[O-])c1	8	-2	4	2	7	0	/
CCc1ccccc1NC(=O)CN1CCN(C(=O)CNC(=O)c2ccc(-c3ccccc3)cc2)CC1	16	1	/	1	/	-3	/
CCOC(=O)N/N=C(/C)c1ccc(N2C(=O)C3CCCCC3C2=O)cc1 (centres undefined)	1	-1	1	-2	-2	0	/
